Screen size: about 68,000 compounds; about 2,700 (4%) showed an effect of 50% or more. This excerpt belongs to a sample that is enriched for strong results.
system: Plasmodium berghei; assay: Screen against P. berghei liver stage (PbLuc), transformed with Luciferase, at 2uM; assay type: functional, HepG2; conditions: tested at 2 uM

SMILES	INHIBITION [%]
CCS(=O)(=O)N1CCC(c2cc3n(n2)[C@@H](C(F)(F)F)C[C@@H](C)N3)CC1	-22.38
Cc1cn[nH]c1C1COCCN1C(=O)c1ccc2c(c1)CCCC2 (configuration not stated)	72.17
COCC(=O)N1CC(C(=O)NCC2CC2)C2(CCOCC2)C1 (configuration not stated)	-13.16
CCOc1ccccc1OC1CCN(C(=O)c2cnns2)CC1	73.34
CC/C=C(/C)C(=O)NS(=O)(=O)c1ccc(C#N)c(C(F)(F)F)c1	57
O=C(C1CC=CC1)N1C[C@H]2CN(Cc3ccncc3)C(=O)[C@H]2C1	30.57
COc1cc(OC)cc(C(=O)N(C)Cc2nnc3ccccn23)c1	34.39
CN(Cc1cccnc1)CC1CCCN1c1cccnn1 (configuration not stated)	33.31
CC(=O)N[C@@H]1CN(C2CCN(c3ccccc3F)CC2)C[C@H]1C(C)C	7.67
C[C@@H]1CN(Cc2ccc(-c3ccncc3)cc2F)CC(C(N)=O)O1 (some centres not stated)	-11.35
CCOCc1cccc(S(=O)(=O)Nc2ncc(C)s2)c1	44.59
Cn1c(CN2CCCCCC2)cc(=O)c(O)c1CN1CCCC1	29.19
COCCCNC(=O)CN(C)C(=O)c1cc(C)ccc1N(C)C(C)C	-61.5
CCCn1nccc1C(=O)N1CCN(C2CCc3ccccc3C2)CC1 (configuration not stated)	57.85
Cc1ccc(CN2Cc3ccnn3CC(COCc3cccnc3)C2)o1 (configuration not stated)	49.25
C[S+]([O-])CCNC(=O)Nc1cc(F)ccc1-n1cccn1 (configuration not stated)	58.14
Cc1cccc(CNC(Cc2ccsc2)c2nc(C)c(C)s2)n1 (configuration not stated)	8.75
CCc1cc(NCc2cccnc2N2CCCCC2)n2ncnc2n1	64.9
Cc1noc(C(C)C)c1C(=O)NCC(c1ccsc1)N(C)C (configuration not stated)	63.95
O=C(NCC(=O)N1CCCC1)c1nn(-c2ccccc2F)cc1O	-8.52
Cc1nnc(SCCCNc2cc(C3CC3)ncn2)s1	60.35
CCCc1cnc(C)nc1NCCc1nc(C)cc(=O)[nH]1	20.14
CC(C)NC(=O)Nc1ccc(-c2nc3c([nH]2)CCNC3)cc1	-35.22
COc1ccc(F)cc1C(=O)N(C)[C@@H]1CC[C@@H](O)[C@@H]1O	16.87
CCS(=O)(=O)N1CCc2c(nc(C3CCCN3)nc2NC)C1 (configuration not stated)	40.35
Cc1nc(CCN(C)C(=O)CN2CCCCCC2)no1	51.9

SMILES	INHIBITION [%]
Cc1cc(N)cc(C2CN(Cc3cc[nH]n3)CCO2)n1 (configuration not stated)	26.14
CCc1[nH]ncc1C(=O)N1CCN(c2nccc(OC)n2)CC1	-85.11
CC1CCc2nc(O)c(C(=O)NCCN(C)C)cc2C1 (configuration not stated)	27.24
Cc1cc2nc(SCC(=O)N3CCOCC3)n(CC(C)C)c(=O)c2[nH]1	50.74
COc1cc(Cl)ccc1CNC(=O)N(C)C(C)CS(C)(=O)=O (configuration not stated)	-22.82
CCc1ncc2c(n1)CN(C(C)C(=O)N1CCOCC1)CC2 (configuration not stated)	1.42
CC(=O)N1CCC(C(=O)N2CCOC(CC3CCCCC3)C2)CC1 (configuration not stated)	38.49
CN(CCc1ccncc1)Cc1nccn1Cc1ccccc1	33.78
Cc1ccc(C(=O)N2CCC[C@@H]2Cn2nnc3c(O)nc(C)nc32)cc1	-15.93
c1cncc(COCc2cncc3c2CCN(Cc2ccoc2)C3)c1	25.5
Fc1cc(Cl)cnc1N1CCCC(c2nccn2Cc2ccccn2)C1 (configuration not stated)	3.97
CCCc1nc(CNCC2CCCN2c2cccnn2)no1 (configuration not stated)	19.76
O=C(Cc1ccc(S(=O)(=O)C(F)F)cc1)N1CCC1	17.61
CC(C)c1n[nH]c(C2CN(C(=O)c3cc4c(s3)CCC4)CCO2)n1 (configuration not stated)	10.53
O=C(CCc1nccs1)N1CCCC(N2CCNC2=O)C1 (configuration not stated)	7.74
CC(=O)NCCCSC1CCN(c2ccccc2F)C1=O (configuration not stated)	75.22
C=c1occc1=C1NC(c2cccc(CN3CCOCC3)c2)=NO1	1.42
CCC1(CC)Cc2ccccc2-c2nc(CN(C)C)nc(O)c21	29.02
CCN1CCN(C2CCN(Cc3noc(C4CC4)n3)CC2)C1=O	24.65
CN(C)Cc1cnc2n1CCN(C(=O)Cc1ccc(F)cc1)CC2	8.41
CCc1nc(NC(=O)NCCc2cscn2)nn1C	1.88
C[C@H]1CN(C(=O)c2cccc(F)c2Cl)CCN1S(C)(=O)=O	-33.29
O=S(=O)(C1CC1)N1C[C@H]2CCC[C@@]2(COc2ccccn2)C1	-3.87
Cc1ccc2nc(CSCC(=O)Nc3nnc(C(C)C)s3)cc(=O)n2c1	-3.16
c1ccc(CN2CCC(Cc3noc(C4CC4)n3)CC2)cc1	17.33
Cn1ccnc1CN(CCO)C(=O)c1cc2ccccc2o1	22.27
